# PubChem BioAssay (NCATS)
# “And” between values parts separate entries of the source, which are not always exact repeats. Equal entries are not always repeated. Records with an inconclusive call do not appear. Entries that show only a call come without a potency. The source made the active and inactive calls. Unless noted, calls follow the shape of the dose curve; as a rule, active = well fitted curve in the direction sought with a large enough effect; inconclusive = small, poorly fitted or top-dose-only effect, or another doubt; inactive = no such curve, though single readings can be large; an effect the other way counts as inactive or inconclusive.
# What was measured:
# [1] = molecular target: Calcium and integrin-binding protein 1 (Homo sapiens) (UniProt Q99828); test: Primary qHTS for Identification of Calcium Integrin Binding Protein 1 (CIB1) Competitor (AID 1508620);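 also: GST tagged CIB1 binding a fluorescein labelled alphaIIb integrin peptide tracer; top concentration of the series differs between compounds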
# Procedure, shortened: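 Fluorescence polarization competition: CIB1-GST (1 uM final) preincubated with compound 15 min at room temperature, then FITC-labeled alphaIIb peptide (100 nM final) added for another 15 min. Polarization read at Ex 480/Em 540.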
# [2] = test system: HIV-1 nucleocapsid protein NCp7 (binding to TG oligonucleotide); test: HIV Nucleocapsid (AID 346; call rule not given here;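 also: potency is read from the fitted curve at half-maximal effect; potency is for inhibitors that block NC binding and lower polarization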); details: HIV-1 NC / fluorescein-TGTGTGTG probe, fluorescence polarization
# Procedure, shortened: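 HIV-1 NC (100 nM) binding to fluorescein-labelled ssDNA TG4xF (10 nM) in Hepes pH 7.5, 250mM NaCl, 1uM ZnCl2, TCEP and 2-mercaptoethanol; compounds pin-transferred, 1 hr room temperature, fluorescence polarization read on CCD imager.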
# [3] = molecular target: Lysosomal acid glucosylceramidase (Homo sapiens) (UniProt P04062); test: Glucocerebrosidase-p2 (AID 348; in the data active = potency below about 10 µM; also: potency is read from the fitted curve at half-maximal effect); details: purified GBA, blue fluorogenic substrate, 40 min
# Procedure, shortened: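 Normal human glucocerebrosidase (0.2 nM) with blue fluorogenic substrate (80 uM final) in citrate/phosphate pH 5.9 with 10mM sodium taurocholate, 0.01% tween-20; 40 min RT, NaOH/glycine stop; fluorescence Ex 365/Em 440; AC50 from a titration from 0.6 nM upwards.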
# [4] = AP1 Signaling Pathway (AID 357; active = well fitted curve in either direction with a large enough effect, not every such curve was filed as active;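 also: ME-180 reporter cells stimulated with EGF at its EC50 level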)
# Procedure, shortened: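 Modulation of EGF-driven AP-1 transcription was assessed with a beta-lactamase reporter in ME-180 cells. Compound and EC50 EGF were co-incubated 5 hours at 37 °C before 2.5-hour CCF4 loading at room temperature and dual-emission reading.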
# [5] = molecular target: Cytochrome P450 1A2 (Homo sapiens) (UniProt P05177); test: p450-cyp1a2 (AID 410; calls by dose curve; also: potency is read from the fitted curve at half-maximal effect)
# Procedure, shortened: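 Luminescent demethylation readout: Luciferin-ME (100uM, equal to Km) turned over by 20nM CYP1A2 for 60 min at room temperature after NADPH regeneration addition, following 10 min compound preincubation. Normalization used 57 uM furafylline as full inhibition.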
# [6] = NFAT Signaling Pathway (AID 444; active = well fitted curve in either direction with a large enough effect, not every such curve was filed as active;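 also: carbachol stimulus at about its EC50 of 1 µM final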); details: Jurkat NFAT-bla M1, carbachol, beta-lactamase ratio, 5 h
# Procedure, shortened: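 Jurkat cells carrying an NFAT-driven β-lactamase reporter and co-transfected muscarinic M1 receptor were treated with compound plus carbachol (1 uM final, an EC50 level) for 5 h at 37 °C. CCF4 loading followed for 1 h at RT; 460/530 nm ratio gave %activity.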
# [7] = molecular target: Glucocorticoid receptor (Homo sapiens) (UniProt P04150); test: GR-EFC Redistribution (AID 451; calls by dose curve; also: potency is read from the fitted curve at half-maximal effect); details: CHO-K1 GR-EFC translocation, beta-gal luminescence, 2 h
# Procedure, shortened: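 CHO-K1 cells stably expressing nuclear-localized β-gal enzyme acceptor and GR fused C-terminally to the enzyme donor fragment; ligand-driven nuclear translocation restores β-gal by complementation. Compounds titrated up to 46 uM final, 2 h at 37 °C; luminescence read.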
# [8] = molecular target: Mitogen-activated protein kinase 10 (Mus musculus) (UniProt Q61831); test: JNK3 AlphaScreen Assay (AID 530; active = well fitted curve in either direction with a large enough effect, not every such curve was filed as active;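 also: kinase came from lysate of stimulated human HepG2 cells; signal reports phosphorylation of biotinylated GST-cJun 1-79 at Ser73 with 10 µM ATP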)
# Procedure, shortened: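 Phosphorylation of biotinylated GST-cJun(1-79) at Ser73 is measured by AlphaScreen proximity luminescence. Enzyme is JNK3 in HepG2 lysates activated with interleukin-1beta and tumor necrosis factor alpha; ATP is 10 uM final.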
# [9] = molecular target: 3',5'-cyclic-AMP phosphodiesterase 4B (Homo sapiens) (UniProt Q07343); test: qHTS Assay for Inhibitors of PDE-IV (AID 607; active = well fitted activation curve with a large enough effect in the main read-out, with a control signal flat, not every such curve was filed as active)
# Procedure, shortened: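 Cell-based read-out of cAMP via a modified cyclic nucleotide-gated channel and membrane potential dye (535/590 nm) in HEK293 cells expressing PDE4 endogenously. Compounds tested up to 22.9 uM final; 100 uM RO 20-1724 reference.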
# [10] = molecular target: Cytochrome P450 3A4 (Homo sapiens) (UniProt P08684); test: qHTS Assay for Activators of Cytochrome P450 3A4 (AID 885); also: nearly all actives have a fitted effect of over 65% in size
# Procedure, shortened: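 Luminescent readout of luciferin formed from 25 uM Luciferin-PPXE (KM level) by 20 nM CYP3A4 in 200 mM KPO4, with 60 min NADPH-driven reaction at room temperature after 10 min compound exposure. Ketoconazole (57 uM) defined 100% inhibition.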
# [11] = molecular target: Cytochrome P450 2D6 (Homo sapiens) (UniProt P10635); test: qHTS Assay for Inhibitors and Substrates of Cytochrome P450 2D6 (AID 891); also: potency is read from the fitted curve at half-maximal effect; nearly all actives have a fitted effect of over 60% in size
# Procedure, shortened: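 Luminescent read-out of luciferin formed by 5 nM human CYP2D6 demethylating 30 uM Luciferin-ME EGE (Km level) over 60 min at room temperature after NADPH regeneration addition. Data normalized to full inhibition by 1.43 uM quinidine.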
# [12] = qHTS Assay for Lipid Storage Modulators (AID 1519; calls by dose curve); details: Drosophila S3 cells, BODIPY lipid droplet/cell ratio, laser cytometry, cells loaded with oleic acid
# Procedure, shortened: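 Cells seeded at 5,000 per well were treated with compounds over a concentration series and loaded with oleic acid (400 uM, as added). Lipid droplet fluorescence (488 nm excitation, 500-530 nm channel) was read by laser-scanning cytometry and normalized to 20 uM Triacsin C.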
# [13] = Cell Viability qHTS for small molecule stabilizers of the endoplasmic reticulum resident proteome (AID 1508629); details: cell viability counter-screen, 100 nM thapsigargin for final 4 h;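 also: human SH-SY5Y neuroblastoma cells carrying the GLuc-SERCaMP reporter; compound exposure about 46 h in total before the viability read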
# [14] = molecular target: Glucocorticoid receptor (Homo sapiens) (UniProt P04150); test: GR-GFP Redistribution (AID 450;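 active = compounds whose dose series gives a full or clear partial fitted curve of increased nuclear translocation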; also: potency is read from the fitted curve at half-maximal effect); details: U2OS GR-GFP nuclear translocation, laser cytometry, 2 h
# [15] = molecular target: Guanine nucleotide-binding protein G(i) subunit alpha-1 (Homo sapiens) (UniProt P63096); test: qHTS Assay for Inhibitors of RGS12 GoLoco Motif Activity (Green Fluorophore) (AID 879);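 also: negative values mean loss of peptide binding seen as reduced polarization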
# Procedure, shortened: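 A drop in FITC polarization marked displacement of the FITC-tagged RGS12 GoLoco peptide (10 nM) from Gαi1 (50 nM). Compounds were incubated 10 min at room temperature in Tris pH 7.5 buffer containing 150 mM NaCl, 0.1 mM GDP and 0.05% NP40; unlabeled peptide titration served as control.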
# [16] = qHTS Assay for Identification of Small Molecule Antagonists for NFkB Signaling Pathway (AID 895; active = well fitted inhibition curve with a large enough effect in the signal ratio, with a control signal flat, not every such curve was filed as active; the % refers to the signal ratio; also: potency is read from the fitted curve at half-maximal effect)
# Procedure, shortened: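 NFkB-bla ME-180 cervical carcinoma cells with beta-lactamase reporter under NFkB response element; compounds added, then TNF alpha at 10 pM final (EC50), 5 h at 37 C. LiveBLAzer substrate 2 h, room temperature; emission 460/530 nm at 405 nm excitation.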
# [17] = qHTS Assay for Identification of Small Molecule Agonists for Thrombopoietin (TPO) Signaling Pathway (AID 917)
# Procedure, shortened: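 First, Ba/F3 cells with human TPO receptor were held overnight without IL-3. Next, compounds and TPO (26 pM final) were added. After 24 hrs at 37 C, luciferase detection reagent was added and luminescence measured following 10 min at room temperature.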
# [18] = molecular target: Muscarinic acetylcholine receptor M1 (Rattus norvegicus) (UniProt P08482); test: qHTS Assay for Antagonists of Acetylcholine Muscarinic M1 Receptor: Kinetic Measurement of Intracellular Calcium Response (AID 943);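 also: Fluo-4 calcium signal as peak divided by basal fluorescence over 4 min; nearly all actives have a fitted effect of over 75% in size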
# Procedure, shortened: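 Antagonism measured as reduction of carbachol-evoked (EC80, 100 nM final) calcium flux in rat M1-CHO cells after 10 min compound exposure. Fluo-4 signal read kinetically; ratio of maximal to basal fluorescence.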
# [19] = molecular target: Pyruvate kinase (Leishmania mexicana) (UniProt Q27686); test: qHTS Validation Assay for Inhibitors of Leishmania Mexicana Pyruvate Kinase (AID 945)
# Procedure, shortened: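 Compounds are tested as eight-point concentration series. Reactions contain 0.2 nM LmPYK E451W, 0.5 mM PEP, 0.1 mM ADP, 7 mM MgCl2 and 50 mM KCl at pH 7.2, run 1 h at room temperature, then read by PKLight luminescence.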
# [20] = molecular target: Pyruvate kinase PKM (Homo sapiens) (UniProt P14618); test: qHTS Assay for Activators of Human Muscle Pyruvate Kinase (AID 954; active = well fitted curve in the direction sought with a large enough effect, not every such curve was filed as active)
# Procedure, shortened: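 ATP production by PKM2 detected via luciferase luminescence after 1 h room-temperature reaction (0.1 nM enzyme, PEP at Km 0.5 mM, ADP 0.1 mM, pH 7.2 imidazole buffer). Inhibition scaled to no-enzyme control; activation referenced to 0.3 nM enzyme wells.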
# [21] = molecular target: Alpha-galactosidase (Coffea arabica) (UniProt Q42656); test: Counterscreen for Glucocerebrosidase Inhibitors: qHTS Assay for Coffee Bean alpha-Galactosidase at pH 4.5 (AID 957)
# Procedure, shortened: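 Fluorogenic qHTS at pH 4.5 (citrate buffer with Tween-20): 2 nM enzyme, 80 uM 4-MU-alpha-galactoside substrate, compound titrated 0.7 nM to 77 uM, 20 min room temperature. Glycine/NaOH stop; 4-MU read Ex 365/Em 440; Hill-equation AC50 against no-enzyme and enzyme controls.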
# [22] = molecular target: Alpha-galactosidase A (Homo sapiens) (UniProt P06280); test: Counterscreen for Glucocerebrosidase Inhibitors: qHTS Assay for Human alpha-Galactosidase at pH 4.5 (AID 992)
# Procedure, shortened: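 Fluorogenic 1536-well qHTS at pH 4.5 (citrate, Tween-20): 2 nM enzyme, 80 uM 4-MU-alpha-galactoside, 20 min room temperature, NaOH/glycine stop. Titration 0.7 nM to 77 uM, data normalized to no-enzyme and full-activity controls, Hill-fitted AC50.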
# [23] = molecular target: alpha-glucosidase (Oryza sativa, rice) (UniProt Q653V4); test: Counterscreen for Glucocerebrosidase Inhibitors: qHTS Assay for Rice alpha-Glucosidase at pH 5.0 (AID 997)
# Procedure, shortened: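 Endpoint fluorogenic assay at pH 5.0: compounds (0.7 nM to 77 uM) titrated against 4 nM rice enzyme and 400 uM 4-MU-alpha-glucoside for 20 min at room temperature; NaOH/glycine stop, read ex 365/em 440 nm, Hill-fitted AC50.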
# [24] = molecular target: Alpha-galactosidase (Coffea arabica) (UniProt Q42656); test: Counterscreen for Glucocerebrosidase Inhibitors: qHTS Assay for Coffee Bean alpha-Galactosidase at pH 5.9 (AID 998)
# Procedure, shortened: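 In 50 mM citric acid pH 5.9 with 0.005% Tween-20, coffee bean enzyme hydrolyses 80 uM 4-MU alpha-D-galactopyranoside over 20 min at RT. Activity is normalized to controls; AC50 comes from Hill-modelled concentration-response data.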
# [25] = molecular target: DNA dC->dU-editing enzyme APOBEC-3G (Homo sapiens) (UniProt Q9HC16); test: qHTS for inhibitors of Vif-A3G interactions: Validation (AID 588379)
# Procedure, shortened: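 Yellow fluorescence (Ex 488, Em 500-530) of Vif-coexpressing HeLa A3G-eYFP cells, scanned by Acumen cytometer, reports blocked A3G degradation. Cells plated at 700/well overnight at 37 deg C before compound addition, then a further overnight compound incubation at 37 deg C.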
# [26] = Confirmatory qHTS for small molecule stabilizers of the endoplasmic reticulum resident proteome: Secreted ER Calcium Modulated Protein (SERCaMP) assay (AID 1508628); also: potency is read from the fitted curve at half-maximal effect; nearly all actives have a fitted effect of over 40% in size
# Procedure, shortened: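 Reporter secretion upon ER calcium depletion (100 nM thapsigargin, 4 h, 37C) is measured as medium luminescence with coelenterazine, after 16 h compound pretreatment of SH-SY5Y-GLuc-SERCaMP cells; primary at three concentrations up to 38.3 uM, follow-up at 11 (up to 76.6 uM).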
# Chain of Glucocorticoid receptor (Homo sapiens) (P04150 whole entry, looked up, the tested form may be a part): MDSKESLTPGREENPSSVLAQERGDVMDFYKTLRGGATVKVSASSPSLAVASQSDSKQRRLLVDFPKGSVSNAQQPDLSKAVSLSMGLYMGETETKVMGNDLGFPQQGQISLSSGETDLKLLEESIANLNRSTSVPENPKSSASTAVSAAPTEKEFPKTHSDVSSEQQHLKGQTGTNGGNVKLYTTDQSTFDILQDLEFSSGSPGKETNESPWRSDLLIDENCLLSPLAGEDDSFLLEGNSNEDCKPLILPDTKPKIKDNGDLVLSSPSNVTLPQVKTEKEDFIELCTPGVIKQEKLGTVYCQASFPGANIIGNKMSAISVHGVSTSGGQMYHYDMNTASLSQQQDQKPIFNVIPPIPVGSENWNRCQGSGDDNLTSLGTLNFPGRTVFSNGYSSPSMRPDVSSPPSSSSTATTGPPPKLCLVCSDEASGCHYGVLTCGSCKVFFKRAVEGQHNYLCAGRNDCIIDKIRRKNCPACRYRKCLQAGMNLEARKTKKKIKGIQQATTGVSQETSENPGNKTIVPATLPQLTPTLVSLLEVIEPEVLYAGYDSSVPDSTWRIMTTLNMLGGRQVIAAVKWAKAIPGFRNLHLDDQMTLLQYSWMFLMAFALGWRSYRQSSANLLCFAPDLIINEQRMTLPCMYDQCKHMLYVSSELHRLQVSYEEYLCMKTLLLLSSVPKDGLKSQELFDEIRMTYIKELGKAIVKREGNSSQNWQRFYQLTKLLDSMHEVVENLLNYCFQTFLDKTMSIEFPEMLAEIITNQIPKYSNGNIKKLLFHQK
# Chain of Cytochrome P450 3A4 (Homo sapiens) (P08684 whole entry, looked up): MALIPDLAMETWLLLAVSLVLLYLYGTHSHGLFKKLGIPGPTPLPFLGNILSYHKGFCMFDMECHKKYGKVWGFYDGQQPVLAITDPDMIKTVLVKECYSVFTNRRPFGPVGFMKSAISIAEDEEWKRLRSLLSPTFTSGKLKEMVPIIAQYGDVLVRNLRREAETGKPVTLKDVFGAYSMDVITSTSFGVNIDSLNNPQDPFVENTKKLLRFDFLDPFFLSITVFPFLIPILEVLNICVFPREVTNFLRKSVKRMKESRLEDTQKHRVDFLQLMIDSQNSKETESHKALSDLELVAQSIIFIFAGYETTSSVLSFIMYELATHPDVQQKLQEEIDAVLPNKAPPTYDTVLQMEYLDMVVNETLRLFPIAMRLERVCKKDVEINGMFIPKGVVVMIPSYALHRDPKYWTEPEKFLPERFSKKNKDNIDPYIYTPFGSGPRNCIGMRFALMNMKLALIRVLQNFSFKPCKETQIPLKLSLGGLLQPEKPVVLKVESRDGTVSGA
# Chain of Calcium and integrin-binding protein 1 (Homo sapiens) (Q99828 whole entry, looked up): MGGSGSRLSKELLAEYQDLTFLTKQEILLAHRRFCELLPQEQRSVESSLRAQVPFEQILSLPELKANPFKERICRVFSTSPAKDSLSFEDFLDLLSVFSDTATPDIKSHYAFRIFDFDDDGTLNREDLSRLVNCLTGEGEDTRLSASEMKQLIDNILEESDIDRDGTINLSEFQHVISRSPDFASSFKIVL
# Chain of Cytochrome P450 1A2 (Homo sapiens) (P05177 whole entry, looked up): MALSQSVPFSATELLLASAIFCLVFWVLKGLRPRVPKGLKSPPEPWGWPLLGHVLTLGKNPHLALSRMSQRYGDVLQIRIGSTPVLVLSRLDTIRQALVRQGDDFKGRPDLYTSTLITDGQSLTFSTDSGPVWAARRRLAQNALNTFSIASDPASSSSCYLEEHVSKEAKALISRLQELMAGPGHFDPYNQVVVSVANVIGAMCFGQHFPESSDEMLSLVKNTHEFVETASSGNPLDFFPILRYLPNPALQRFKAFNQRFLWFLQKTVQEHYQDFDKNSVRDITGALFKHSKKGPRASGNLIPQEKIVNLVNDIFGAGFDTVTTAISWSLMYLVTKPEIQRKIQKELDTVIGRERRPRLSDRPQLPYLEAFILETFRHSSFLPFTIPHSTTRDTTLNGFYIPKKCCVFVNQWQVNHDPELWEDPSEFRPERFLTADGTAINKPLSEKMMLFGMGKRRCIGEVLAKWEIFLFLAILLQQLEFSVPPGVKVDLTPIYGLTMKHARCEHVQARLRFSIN
# Chain of Alpha-galactosidase (Coffea arabica) (Q42656 whole entry, looked up): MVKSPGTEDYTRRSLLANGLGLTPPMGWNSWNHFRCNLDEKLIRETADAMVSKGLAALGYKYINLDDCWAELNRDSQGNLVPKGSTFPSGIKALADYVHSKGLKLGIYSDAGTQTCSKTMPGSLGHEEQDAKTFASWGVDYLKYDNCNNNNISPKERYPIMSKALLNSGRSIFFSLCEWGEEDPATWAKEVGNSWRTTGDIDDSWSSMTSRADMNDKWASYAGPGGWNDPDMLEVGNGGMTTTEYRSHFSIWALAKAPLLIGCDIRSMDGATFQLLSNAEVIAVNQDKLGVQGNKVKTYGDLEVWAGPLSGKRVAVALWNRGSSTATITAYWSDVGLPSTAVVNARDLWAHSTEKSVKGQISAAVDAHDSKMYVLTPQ
# Chain of 3',5'-cyclic-AMP phosphodiesterase 4B (Homo sapiens) (Q07343 whole entry, looked up): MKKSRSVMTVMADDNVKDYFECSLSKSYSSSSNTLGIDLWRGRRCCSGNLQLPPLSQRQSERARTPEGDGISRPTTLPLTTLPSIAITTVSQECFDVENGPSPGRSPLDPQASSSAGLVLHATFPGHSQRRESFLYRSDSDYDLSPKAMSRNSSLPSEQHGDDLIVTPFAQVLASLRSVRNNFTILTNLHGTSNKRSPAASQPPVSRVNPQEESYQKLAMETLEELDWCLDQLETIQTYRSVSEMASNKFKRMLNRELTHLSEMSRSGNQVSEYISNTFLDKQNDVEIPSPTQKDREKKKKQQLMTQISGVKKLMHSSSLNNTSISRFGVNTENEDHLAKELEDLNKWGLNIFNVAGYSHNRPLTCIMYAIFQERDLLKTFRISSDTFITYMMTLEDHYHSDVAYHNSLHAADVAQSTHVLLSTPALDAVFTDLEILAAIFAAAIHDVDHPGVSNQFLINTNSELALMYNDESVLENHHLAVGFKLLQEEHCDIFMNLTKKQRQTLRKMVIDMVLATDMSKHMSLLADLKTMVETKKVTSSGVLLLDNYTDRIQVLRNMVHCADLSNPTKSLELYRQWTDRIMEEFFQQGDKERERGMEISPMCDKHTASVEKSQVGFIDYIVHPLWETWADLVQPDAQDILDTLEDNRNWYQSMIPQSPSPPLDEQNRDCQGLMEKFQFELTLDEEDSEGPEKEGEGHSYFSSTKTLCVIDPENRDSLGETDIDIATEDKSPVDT
# Chain of Guanine nucleotide-binding protein G(i) subunit alpha-1 (Homo sapiens) (P63096 whole entry, looked up): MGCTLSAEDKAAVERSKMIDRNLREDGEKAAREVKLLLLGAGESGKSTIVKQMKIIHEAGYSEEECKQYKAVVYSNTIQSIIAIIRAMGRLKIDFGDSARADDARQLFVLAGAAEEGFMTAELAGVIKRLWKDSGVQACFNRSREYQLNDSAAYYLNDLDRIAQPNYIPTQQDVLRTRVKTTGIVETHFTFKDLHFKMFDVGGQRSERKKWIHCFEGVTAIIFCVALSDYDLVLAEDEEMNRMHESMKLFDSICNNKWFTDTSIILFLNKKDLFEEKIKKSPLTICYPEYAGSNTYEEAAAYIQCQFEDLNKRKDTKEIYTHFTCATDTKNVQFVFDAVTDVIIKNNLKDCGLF
# Chain of Lysosomal acid glucosylceramidase (Homo sapiens) (P04062 whole entry, looked up): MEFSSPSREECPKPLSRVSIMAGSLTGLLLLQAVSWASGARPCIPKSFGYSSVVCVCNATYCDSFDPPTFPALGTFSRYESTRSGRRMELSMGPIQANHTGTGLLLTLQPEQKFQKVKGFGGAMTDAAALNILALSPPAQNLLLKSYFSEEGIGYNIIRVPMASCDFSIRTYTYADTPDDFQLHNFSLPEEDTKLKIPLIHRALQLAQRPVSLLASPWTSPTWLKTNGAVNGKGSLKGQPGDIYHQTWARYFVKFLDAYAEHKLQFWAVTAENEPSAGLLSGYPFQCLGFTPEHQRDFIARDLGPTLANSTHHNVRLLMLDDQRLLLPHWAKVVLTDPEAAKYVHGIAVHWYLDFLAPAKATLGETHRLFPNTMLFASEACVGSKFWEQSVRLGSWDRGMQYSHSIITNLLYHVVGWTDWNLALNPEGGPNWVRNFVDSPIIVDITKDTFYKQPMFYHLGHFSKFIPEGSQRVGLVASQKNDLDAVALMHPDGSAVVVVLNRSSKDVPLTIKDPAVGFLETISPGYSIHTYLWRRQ
# Chain of Muscarinic acetylcholine receptor M1 (Rattus norvegicus) (P08482 whole entry, looked up): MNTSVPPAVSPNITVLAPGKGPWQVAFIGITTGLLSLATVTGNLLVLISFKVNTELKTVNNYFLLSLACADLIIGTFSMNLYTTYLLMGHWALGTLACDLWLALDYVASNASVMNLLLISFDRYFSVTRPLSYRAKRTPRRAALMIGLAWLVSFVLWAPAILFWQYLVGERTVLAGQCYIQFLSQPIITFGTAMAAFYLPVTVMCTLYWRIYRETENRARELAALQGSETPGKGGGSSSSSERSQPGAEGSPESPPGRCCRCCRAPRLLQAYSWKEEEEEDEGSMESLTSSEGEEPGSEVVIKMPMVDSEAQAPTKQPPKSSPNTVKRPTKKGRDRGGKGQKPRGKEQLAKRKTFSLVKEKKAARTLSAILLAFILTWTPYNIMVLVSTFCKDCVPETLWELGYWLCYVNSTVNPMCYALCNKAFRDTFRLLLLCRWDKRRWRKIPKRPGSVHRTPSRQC
# Chain of DNA dC->dU-editing enzyme APOBEC-3G (Homo sapiens) (Q9HC16 whole entry, looked up): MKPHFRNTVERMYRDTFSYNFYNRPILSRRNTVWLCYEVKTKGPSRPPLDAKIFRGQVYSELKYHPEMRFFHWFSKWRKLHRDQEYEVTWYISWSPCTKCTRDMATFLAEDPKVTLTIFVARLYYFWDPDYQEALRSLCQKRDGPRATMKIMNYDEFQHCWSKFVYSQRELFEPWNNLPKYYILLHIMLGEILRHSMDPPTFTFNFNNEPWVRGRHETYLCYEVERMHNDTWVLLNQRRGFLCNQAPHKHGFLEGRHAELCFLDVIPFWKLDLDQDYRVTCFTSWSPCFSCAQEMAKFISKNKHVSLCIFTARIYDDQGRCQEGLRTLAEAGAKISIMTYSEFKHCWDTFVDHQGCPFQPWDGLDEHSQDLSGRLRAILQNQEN
smiles,measurement,setting,value
Cc1cccc2nc(NC3=NC(c4[nH]ncc4Cl)C4=C(CCCC4=O)N3)oc12 (stereo not given),outcome,[1],inactive
Cc1cccc(C)c1OP(=O)(OCc1c(-c2ccccc2)no[n+]1[O-])Oc1c(C)cccc1C,outcome,[1],inactive
c1ccc(N2CCCC3(CCNCC3)C2)cc1,Potency,[2],> 20 µM (inactive)
same,Potency,[3],> 11.4 µM (inactive)
same,outcome,[4],inactive
same,Potency,[5],inactive
same,"activity change, negative = inhibition",[6]; at 7.69 µM (top of the series),-13.8% (inactive)
same,Potency,[7],> 46 µM (inactive)
same,outcome,[8],inactive
same,Potency,[9],inactive
same,Potency,[10],inactive
same,Potency,[11],7.94 µM (active)
same,"activity change, negative = inhibition",[12]; at 57.5 µM (top of the series),4.45% (inactive)
same,max response,[12]; measured here: cell count channel max response,4.47%
same,max response,[12]; measured here: lipid channel max response,14.8%
same,max response,[13],-4.75% (inactive)
CCOc1ccc(CCNC(=O)c2cc3ncccc3n2Cc2cccc(C)n2)cc1OCC,outcome,[1],inactive
N#C/C(=C\c1ccc(O)c(O)c1)C(N)=S,Potency,[5],12.6 µM (active) and 6.31 µM (active)
same,"activity change, negative = inhibition",[6]; at 38 µM (top of the series),-11.5% (inactive)
same,Potency,[14],> 46 µM (inactive)
same,Potency,[7],> 46 µM (inactive)
same,Potency,[9],inactive
same,outcome,[15],inactive
same,Potency,[10],inactive
same,Potency,[16],5.62 µM (active)
same,outcome,[17],inactive
same,Potency,[18],inactive
same,Potency,[19],inactive
same,outcome,[20],inactive
same,outcome,[21],inactive
same,outcome,[22],inactive
same,outcome,[23],inactive
same,outcome,[24],inactive
same,outcome,[25],inactive
same,Potency,[26],10 µM (active)
